Assay [1] deals with Glucocorticoid receptor (Homo sapiens) (UniProt P04150). In words: qHTS assay for small molecule agonists of glucocorticoid receptor signaling (AID 588532; active = well fitted curve in the direction sought with a large enough effect in the signal ratio, with a control signal flat; the % refers to the signal ratio;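 note: 100% = dexamethasone at 0.1 µM and 0% = DMSO only wells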). The settings on record: HeLa MMTV-bla, beta-lactamase ratio, agonist, 18 h; activation: stronger effect = higher value, percent of dexamethasone control, DMSO zero. The procedure, abridged: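 Using MMTV-bla HeLa cells in medium with 1% stripped FBS and 25 mM HEPES, compounds were titrated and incubated overnight-length (18 h). Beta-lactamase cleavage of CCF4 was quantified by dual-emission fluorescence.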
Glucocorticoid receptor (Homo sapiens), sequence (P04150 whole entry, looked up): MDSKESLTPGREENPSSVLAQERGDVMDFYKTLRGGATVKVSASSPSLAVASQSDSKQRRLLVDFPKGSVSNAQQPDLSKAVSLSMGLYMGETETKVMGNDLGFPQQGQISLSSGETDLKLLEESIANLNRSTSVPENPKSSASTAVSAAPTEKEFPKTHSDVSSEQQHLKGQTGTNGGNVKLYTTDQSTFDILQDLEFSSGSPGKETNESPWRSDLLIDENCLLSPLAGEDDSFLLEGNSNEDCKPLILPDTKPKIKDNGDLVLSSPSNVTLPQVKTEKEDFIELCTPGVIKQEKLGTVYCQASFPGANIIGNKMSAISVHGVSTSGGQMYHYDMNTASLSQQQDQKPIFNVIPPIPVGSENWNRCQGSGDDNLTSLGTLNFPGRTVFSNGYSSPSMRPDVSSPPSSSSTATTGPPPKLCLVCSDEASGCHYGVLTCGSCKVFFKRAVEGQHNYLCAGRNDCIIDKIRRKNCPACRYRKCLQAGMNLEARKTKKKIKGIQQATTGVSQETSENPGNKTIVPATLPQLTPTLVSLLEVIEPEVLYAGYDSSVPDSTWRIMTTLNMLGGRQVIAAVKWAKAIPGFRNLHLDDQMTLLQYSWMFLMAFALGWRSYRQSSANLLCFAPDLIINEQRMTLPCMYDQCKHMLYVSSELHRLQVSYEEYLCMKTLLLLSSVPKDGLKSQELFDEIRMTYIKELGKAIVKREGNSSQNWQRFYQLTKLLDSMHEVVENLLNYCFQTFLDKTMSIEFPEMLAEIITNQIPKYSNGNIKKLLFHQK
On the technique in general: In qHTS, concentration-response curves come from the screen itself.

The target of assay [2] is Peroxisome proliferator-activated receptor delta (Homo sapiens) (UniProt Q03181). Kind of assay: qHTS assay for small molecule agonists of peroxisome proliferator-activated receptor delta signaling (AID 588534).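 Note: 0% = DMSO basal wells and 100% = positive control agonist at 10 µM.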 An outline of the steps: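 Cell-based beta-lactamase reporter assay run in agonist mode: cells seeded and incubated 5 hrs at 37 C, compounds added and incubated 18 hrs at 37 C. CCF4 dye fluorescence read after 2 hrs at RT; EC50 and efficacy from Hill fits.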
Peroxisome proliferator-activated receptor delta (Homo sapiens), sequence (Q03181 whole entry, looked up): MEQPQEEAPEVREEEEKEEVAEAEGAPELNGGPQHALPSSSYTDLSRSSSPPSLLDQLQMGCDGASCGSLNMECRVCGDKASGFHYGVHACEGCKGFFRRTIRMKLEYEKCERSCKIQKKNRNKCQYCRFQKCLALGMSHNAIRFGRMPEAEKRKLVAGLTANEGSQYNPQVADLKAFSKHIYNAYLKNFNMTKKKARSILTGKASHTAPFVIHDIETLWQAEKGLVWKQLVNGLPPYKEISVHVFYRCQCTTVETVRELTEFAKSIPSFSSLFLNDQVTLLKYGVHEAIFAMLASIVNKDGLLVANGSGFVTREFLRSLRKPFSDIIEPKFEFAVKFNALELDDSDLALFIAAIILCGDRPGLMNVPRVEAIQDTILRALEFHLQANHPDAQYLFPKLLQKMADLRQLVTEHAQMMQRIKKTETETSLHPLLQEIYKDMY

Assay [3] is described as follows: qHTS assay for small molecule antagonists of peroxisome proliferator-activated receptor delta signaling (AID 588535).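 Note: cells co-treated with a PPAR-delta agonist as stimulator during compound exposure.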 The settings on record: HEK293T PPARd-UAS-bla, beta-lactamase FRET ratio, 18 h; 460 nm channel. An outline of the steps: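 Cell-based beta-lactamase assay in antagonist mode: 4000 HEK293T PPAR-delta-UAS-bla cells per well, 5 hr preincubation then 18 hr compound incubation at 37 C. IC50 obtained by Hill equation fitting.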

For assay [4], the target named is Vitamin D3 receptor (Homo sapiens) (UniProt P11473). In words: qHTS assay for small molecule antagonists of vitamin D receptor signaling (AID 588541).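 Note: receptor activated by calcitriol during compound treatment; series mostly up to about 77 µM; % is set by controls: 0 for no effect and ±100 for the full control effect.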 An outline of the steps: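 Antagonist-mode beta-lactamase reporter assay: HEK293T VDR-UAS-bla cells were exposed to titrated compound alongside 1-alpha,25-dihydroxyvitamin D3 at 3 nM final for 16 h. Values were normalized to the 50 nM agonist control and DMSO basal, with IC50 and efficacy from Hill equation fits.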
Vitamin D3 receptor (Homo sapiens), sequence (P11473 whole entry, looked up): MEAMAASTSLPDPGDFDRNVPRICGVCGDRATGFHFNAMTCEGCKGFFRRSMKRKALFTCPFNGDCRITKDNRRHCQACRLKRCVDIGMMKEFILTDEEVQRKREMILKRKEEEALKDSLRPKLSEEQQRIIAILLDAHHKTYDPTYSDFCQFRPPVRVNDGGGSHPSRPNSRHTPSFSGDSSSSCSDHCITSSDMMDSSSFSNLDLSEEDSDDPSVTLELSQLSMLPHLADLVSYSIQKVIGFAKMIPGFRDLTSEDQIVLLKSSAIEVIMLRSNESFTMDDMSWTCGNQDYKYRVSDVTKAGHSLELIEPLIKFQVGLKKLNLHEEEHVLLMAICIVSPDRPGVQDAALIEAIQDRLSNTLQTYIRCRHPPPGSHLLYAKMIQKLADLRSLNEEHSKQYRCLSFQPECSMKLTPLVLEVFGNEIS

Assay [5] has the same target. Kind of assay: qHTS assay for small molecule agonists of vitamin D receptor signaling (AID 588543).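 Note: 0% = DMSO basal and 100% = reference agonist control.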 An outline of the steps:
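qHTS in agonist mode: compound titrations stimulate a VDR-driven β-lactamase reporter in HEK293T cells over 16 h at 37 °C. Response normalized to 50 nM 1α,25-dihydroxyvitamin D3 = 100%, DMSO = 0%; Hill fitting gives EC50 and maximal response.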

For assay [6], the target named is Retinoic acid receptor RXR-alpha (Homo sapiens) (UniProt P19793). In words: qHTS assay for small molecule agonists of retinoid X receptor alpha signaling (AID 588544).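 For activation: 0% = DMSO basal wells and 100% = reference agonist.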 Note: potency is the fitted concentration of half-maximal effect.
Retinoic acid receptor RXR-alpha (Homo sapiens), sequence (P19793 whole entry, looked up): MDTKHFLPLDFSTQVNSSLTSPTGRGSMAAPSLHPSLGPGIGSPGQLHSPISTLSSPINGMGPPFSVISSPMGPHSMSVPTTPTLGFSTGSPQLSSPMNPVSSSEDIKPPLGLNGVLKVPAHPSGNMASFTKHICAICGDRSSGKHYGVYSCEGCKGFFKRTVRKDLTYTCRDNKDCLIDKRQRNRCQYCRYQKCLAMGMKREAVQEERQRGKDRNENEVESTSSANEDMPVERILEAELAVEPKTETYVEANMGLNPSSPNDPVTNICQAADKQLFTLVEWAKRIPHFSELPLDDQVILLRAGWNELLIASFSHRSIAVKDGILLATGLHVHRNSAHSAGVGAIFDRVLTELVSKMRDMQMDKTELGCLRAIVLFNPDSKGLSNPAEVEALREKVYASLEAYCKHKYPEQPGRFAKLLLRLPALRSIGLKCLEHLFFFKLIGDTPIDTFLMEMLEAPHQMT
For assay [7], the target named is Thyroid hormone receptor beta (Homo sapiens) (UniProt P10828). Kind of assay: qHTS assay for small molecule agonists of thyroid hormone receptor beta signaling (AID 588545). The procedure, abridged: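 Agonist activity was read as beta-lactamase CCF4 fluorescence (405 ex, 460/530 em), scaled between DMSO (0%) and 10 nM T3 (100%), then Hill-fitted for EC50 and efficacy. HEK 293 TR-UAS-bla cells in 2% charcoal/dextran FBS medium were exposed 18 h at 37 C.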
Thyroid hormone receptor beta (Homo sapiens), sequence (P10828 whole entry, looked up): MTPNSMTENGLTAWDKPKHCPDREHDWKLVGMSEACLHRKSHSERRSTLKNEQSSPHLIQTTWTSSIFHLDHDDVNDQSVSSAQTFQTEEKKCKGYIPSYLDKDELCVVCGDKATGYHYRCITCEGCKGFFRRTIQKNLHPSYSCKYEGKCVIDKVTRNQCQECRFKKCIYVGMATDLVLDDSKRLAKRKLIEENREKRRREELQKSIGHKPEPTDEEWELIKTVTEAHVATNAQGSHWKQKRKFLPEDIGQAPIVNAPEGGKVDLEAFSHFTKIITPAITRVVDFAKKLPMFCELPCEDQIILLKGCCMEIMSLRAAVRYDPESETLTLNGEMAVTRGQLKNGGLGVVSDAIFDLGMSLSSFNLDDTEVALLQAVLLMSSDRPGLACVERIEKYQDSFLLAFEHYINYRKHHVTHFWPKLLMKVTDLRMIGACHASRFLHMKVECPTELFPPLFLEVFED

Assay [8] is described as follows: qHTS assay for small molecule antagonists of retinoid X receptor alpha signaling (AID 588546; active = well fitted inhibition curve with a large enough effect in the signal ratio, with a control signal flat, not every such curve was filed as active; the % refers to the signal ratio;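 note: cells stimulated with 9-cis-retinoic acid as agonist; % is set by controls: 0 for no effect and ±100 for the full control effect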). The settings on record: HEK293T RXRa-UAS-bla, beta-lactamase ratio, antagonist mode; measured here: W530 green channel, cytotoxicity proxy. An outline of the steps: (§1)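 Beta-lactamase reporter inhibition, read as CCF4 fluorescence ratio (ex 405, em 460/530 nm) after 2 h at RT. HEK293T UAS-bla cells, 2500/well, were stimulated with 9-cis-RA at 500 or 100 nM final alongside test compound for 18 h at 37 C.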

Assay [9] has as its target Retinoic acid receptor RXR-alpha (Homo sapiens) (UniProt P19793). Described as above. The settings on record: HEK293T RXRa-UAS-bla, beta-lactamase ratio, antagonist mode. The procedure, abridged:
as §1

Assay [10] deals with Thyroid hormone receptor beta (Homo sapiens) (UniProt P10828). Kind of assay: qHTS assay for small molecule antagonists of thyroid hormone receptor beta signaling (AID 588547; active = well fitted inhibition curve with a large enough effect in the signal ratio, with a control signal flat, not every such curve was filed as active; the % refers to the signal ratio;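 note: cells stimulated with 0.4 nM T3 agonist during compound exposure; series mostly up to about 77 µM; % is set by controls: 0 for no effect and ±100 for the full control effect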). The settings on record: TR-UAS-bla HEK293, beta-lactamase ratio, antagonist mode, 18 h. The procedure, abridged: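 Inhibition of T3-driven (0.4nM final) beta-lactamase reporter activity was measured over 0.59 nM to 92 uM compound after 18 h at 37 C. The cells were GripTite HEK293 TR-UAS-bla in charcoal/dextran-stripped serum, with CCF4 ratio read-out and IC50 from Hill fits.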

The nature of assay [11]: qHTS assay for small molecule activators of the nuclear factor-kappa B (NF-kB) signaling pathway (AID 651749; active = well fitted activation curve with a large enough effect in the signal ratio; the % refers to the signal ratio; note: series mostly up to about 77 µM; % of control where 0% means no effect). The note with it: NF-kB-bla ME-180 cells, beta-lactamase FRET ratio, 16 h; activation: stronger effect = higher value. The procedure, abridged: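 Stably transfected ME-180 line; NF-kB response element upstream of beta-lactamase. Treatment: compound or DMSO, 16 hr. Detection: fluorescent FRET substrate.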

Assay [12] in a line: qHTS assay for environmental chemicals that activate the Aryl hydrocarbon Receptor (AhR) signaling pathway (AID 651777; active = well fitted curve in the direction sought with a large enough effect; an effect the other way counts as inactive or inconclusive; note: % of control where 0% means no effect; nearly all actives have a fitted effect of over 15% in size). The note with it: 1A2-DRE human hepatoma cells, luciferase, 24 h; activation: stronger effect = higher value. The procedure, abridged: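 Luminescence (One-Glo, 30 min, room temperature) reports AhR-driven luciferase in stably transfected human hepatoma cells bearing DRE and CYP1A2 promoter. Cells (1,200/well) were treated with compound for 24 hr at 37 C in qHTS format.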

Assay [13] concerns the target Peroxisome proliferator-activated receptor alpha (Homo sapiens) (UniProt Q07869). Kind of assay: qHTS assay for small molecule agonists of the peroxisome proliferator-activated receptor alpha (PPARalpha) signaling pathway (AID 651778; active = well fitted curve in the direction sought with a large enough effect; an effect the other way counts as inactive or inconclusive; note: % of control where 0% means no effect). The settings on record: PathHunter PPARalpha complementation, chemiluminescence, 6 h; max response: stronger effect = higher value. An outline of the steps:
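Chemiluminescence from complemented enzyme reported PPARalpha activation in cells after 6 hr of compound treatment at 37 C. The detection reagent was incubated for 60 min at room temperature, and compounds were scored as agonists.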

A short description of assay [14]: qHTS assay for small molecule agonists of the antioxidant response element (ARE) signaling pathway measured by Nrf2-dependant transcriptional activity (AID 720636; active = well fitted curve in the direction sought with a large enough effect in the repeat runs; an effect the other way counts as inactive or inconclusive; note: % of control where 0% means no effect). The procedure, abridged:
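Nrf2-dependent transcription read as ONE-Glo luciferase signal from ARE-luc HepG2 reporter cells after 16 hr compound treatment at 37 C, 5% CO2, in assay medium with 1% dialyzed FBS.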

Assay [15] can be described thus: qHTS assay for small molecule agonists of the antioxidant response element (ARE) signaling pathway measured by Nrf2-dependant transcriptional activity - cell viability counter screen (AID 720653; active = well fitted curve in the direction sought with a large enough effect in the repeat runs; an effect the other way counts as inactive or inconclusive; note: % is set by controls: 0 for no effect and ±100 for the full control effect). The settings on record: ARE-bla HepG2 viability, CellTiter-Glo ATP luminescence, 16 h; max response: stronger effect = lower value. The procedure, abridged:
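Cytotoxicity counter screen: intracellular ATP quantified by CellTiter-Glo luminescence in the same ARE-bla HepG2 plates, after 16 h compound exposure and a 2 h beta-lactamase substrate step.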

Assay [16] can be described thus: qHTS assay for cell viability of HEK293 cells (AID 743288; active = well fitted curve in the direction sought with a large enough effect; an effect the other way counts as inactive or inconclusive; note: % is set by controls: 0 for no effect and ±100 for the full control effect; nearly all actives have a fitted effect of over 50% in size). The settings on record: ATP luminescence (CellTiter-Glo), 18 h; max response: stronger effect = lower value. The procedure, abridged:
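The Tox21 protocol used parental HEK293 cells treated for 18 h at 37 C with compounds delivered by pintool; ATP-coupled luminescence after 30 min at room temperature gave viability.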

The nature of assay [17]: qHTS assay for cell viability of the p53RE-bla HCT-116 cell line (AID 743292; active = well fitted curve in the direction sought with a large enough effect; an effect the other way counts as inactive or inconclusive; note: % is set by controls: 0 for no effect and ±100 for the full control effect; nearly all actives have a fitted effect of over 55% in size). The procedure, abridged: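 ATP-based luminescent viability (CellTiter-Glo, 30 min RT) after 16 h compound treatment at 37 C of p53RE-bla HCT-116 cells, seeded at 4,000 cells/well and rested 5 h before dosing.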
Assay [18] addresses Bile acid receptor (Homo sapiens) (UniProt Q96RI1). Kind of assay: qHTS assay for small molecule antagonists of farnesoid X receptor signaling (AID 588526). Note: % is set by controls: 0 for no effect and ±100 for the full control effect. An outline of the steps:
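Beta-lactamase reporter antagonist mode: HEK293T FXR-UAS-bla cells, titrated compound, CDCA stimulation, 16 h 37 C, CCF4 dye 2 h RT. Data normalized to CDCA 50 uM and DMSO; Hill-fit IC50.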

Assay [19] has the same target. In words: qHTS assay for small molecule agonists of farnesoid X receptor signaling (AID 588527).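 Note: series mostly up to about 77 µM; 0% = vehicle basal and 100% = reference agonist.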 The note with it: HEK293T FXR-UAS-bla, beta-lactamase ratio, 16 h; activation: stronger effect = higher value. An outline of the steps:
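Quantitative HTS used FXR-UAS-bla HEK293T cells with 16 h compound incubation at 37 C. EC50 values came from concentration-response curves normalized to chenodeoxycholic acid.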

The nature of assay [20]: qHTS assay for small molecule activators of the p53 signaling pathway (AID 651743; active = well fitted activation curve with a large enough effect in the signal ratio, not every such curve was filed as active; the % refers to the signal ratio; note: series mostly up to about 92 µM; % of control where 0% means no effect). The note with it: HCT-116 p53RE-bla, beta-lactamase FRET ratio, 16 h; activation: stronger effect = higher value. The procedure, abridged: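 Screen for p53 pathway agonists uses stably transfected p53RE-bla HCT-116 cells, 4,000 per well, treated 16 h at 37 C with compounds in DMSO.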

Records with an inconclusive call do not appear. Active and inactive are the calls of the source. Unless noted, calls come from the whole dose curve.

Bile acid receptor (Homo sapiens), sequence (Q96RI1 whole entry, looked up): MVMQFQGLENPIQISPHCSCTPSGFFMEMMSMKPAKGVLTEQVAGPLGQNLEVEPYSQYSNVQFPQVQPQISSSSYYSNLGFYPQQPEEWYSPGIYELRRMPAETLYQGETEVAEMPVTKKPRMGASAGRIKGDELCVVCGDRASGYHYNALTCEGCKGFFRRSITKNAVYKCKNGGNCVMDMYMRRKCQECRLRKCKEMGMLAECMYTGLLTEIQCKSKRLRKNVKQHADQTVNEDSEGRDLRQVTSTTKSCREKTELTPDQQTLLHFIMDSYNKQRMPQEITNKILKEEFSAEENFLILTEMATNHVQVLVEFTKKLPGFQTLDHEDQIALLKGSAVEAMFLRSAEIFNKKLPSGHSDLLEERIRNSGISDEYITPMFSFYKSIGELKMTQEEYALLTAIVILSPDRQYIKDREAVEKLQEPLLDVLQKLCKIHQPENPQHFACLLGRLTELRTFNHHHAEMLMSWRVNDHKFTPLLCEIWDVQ
Peroxisome proliferator-activated receptor alpha (Homo sapiens), sequence (Q07869 whole entry, looked up): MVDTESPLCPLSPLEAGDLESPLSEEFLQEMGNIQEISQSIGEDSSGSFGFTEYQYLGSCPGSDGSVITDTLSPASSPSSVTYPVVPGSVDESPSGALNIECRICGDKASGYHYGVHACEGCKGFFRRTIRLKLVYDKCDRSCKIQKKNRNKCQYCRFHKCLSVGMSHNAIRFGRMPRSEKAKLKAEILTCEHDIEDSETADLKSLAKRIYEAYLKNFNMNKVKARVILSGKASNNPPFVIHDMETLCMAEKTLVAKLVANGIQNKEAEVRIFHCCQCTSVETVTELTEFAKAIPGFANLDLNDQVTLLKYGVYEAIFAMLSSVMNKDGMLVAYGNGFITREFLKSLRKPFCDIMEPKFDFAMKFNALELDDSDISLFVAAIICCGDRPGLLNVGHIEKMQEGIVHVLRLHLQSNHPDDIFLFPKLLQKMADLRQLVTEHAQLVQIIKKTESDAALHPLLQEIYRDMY

Turning to `O=C1c2ccccc2C(=O)C1C(=O)C(c1ccccc1)c1ccc(Cl)cc1` (centres undefined), the activation in assay [1] was -5.26% (inactive); in assay [11] it was -3.47% (inactive); in assay [12], 3.58% (inactive). Further, the result in [2] and in [5] was inactive. The max response in [3] was 65.6%; in [8], -2.15%; in assay [9], 36.5% (inactive); in assay [13] it was -1.87% (inactive); in [15], -33.5% (inactive); in assay [16] it was -28.8% (inactive). In addition, the Potency entry in assay [4], in assay [6], in [7], in [14] and in assay [17] was “inactive” in each case. In addition, in assay [10], the activity change % (negative = inhibition) was 15% (inactive).
Consider `Brc1ccc(Br)cc1`, for which the Potency result in [18], in [4], in assay [6], in [7], in assay [14] and in [17] was “inactive” throughout. The activation in [19] was -2.5% (inactive); in [1], 1.41% (inactive); in assay [20], -8.84% (inactive); in assay [12] it was -0.254% (inactive). Also, the outcome in assay [2] and in [5] was inactive. Further, the max response in [3] was -47.9%; in assay [8] it was -5.87%; in [9] it was 9.56% (inactive); in assay [13], -1.4% (inactive); in assay [15], -4.46% (inactive); in assay [16], -8.04% (inactive).
With `CSc1nnc(C(C)(C)C)c(=O)n1N`, the Potency result in [18], in assay [4], in [7], in [14] and in assay [17] was “inactive” throughout. In addition, the activation in assay [19] is -6.5% (inactive); in assay [1], -5.36% (inactive); in [20] it was -4.16% (inactive); in [11], -0.061% (inactive). For the same compound, the call in [2] and in assay [5] was inactive. Moreover, the max response is -34.1% in [3]; -12% in assay [8]; 6.64% (inactive) in [9]; -2.71% (inactive) in [13]; 6.99% (inactive) in [15]; -4.13% (inactive) in assay [16]. For the same compound, in assay [6], the Potency is 39.8 µM (active). Also, the activity change % (negative = inhibition) in [10] was -9.71% (inactive).
In the case of `Cc1ccc2cccnc2c1`, the activation in assay [19] is 1.5% (inactive).
As to `C#CCC1=C(C)[C@H](OC(=O)[C@H]2[C@H](C=C(C)C)C2(C)C)CC1=O`, the Potency result in assay [18], in [4], in [6], in assay [7], in assay [14] and in assay [17] was “inactive” throughout. The activation in assay [19] is 1.85% (inactive); in [20] it was 1.18% (inactive); in assay [12], 9.06% (inactive). Further, the result in [2] and in [5] was inactive. Besides, the max response in assay [3] was 25.2%; in assay [8] it was -0.262%; in assay [9], -4.47% (inactive); in assay [15], -1.44% (inactive); in assay [16], -10.8% (inactive). Moreover, the activity change % (negative = inhibition) in assay [10] is -5.41% (inactive).
With `CC(=O)Nc1ccc(C(=O)CCl)cc1`, the activation in assay [19] was 2.69% (inactive).
As for `CS(=O)(=O)NC(=O)c1cc(Oc2ccc(C(F)(F)F)cc2Cl)ccc1[N+](=O)[O-]`, the Potency entry in assay [18], in assay [4], in assay [6], in assay [7], in assay [14] and in assay [17] was “inactive” each time. The activation in assay [19] was -9.24% (inactive); in assay [20] it was -3.62% (inactive); in assay [12] it was 0.872% (inactive). The outcome in assay [5] was inactive. Besides, the max response is -6.47% in [8]; -2.65% (inactive) in assay [9]; -2.59% (inactive) in [13]; -2.76% (inactive) in assay [15]; -3.04% (inactive) in assay [16]. Also, the activity change % (negative = inhibition) in assay [10] is -8.1% (inactive).
